According to PubChem BioAssay (NCATS):
Results filed as inconclusive are left out. Calls of active or inactive are those of the source. Calls come from the whole dose curve; as a rule, active = well fitted cell-killing curve with a large enough effect; inconclusive = small, poorly fitted or top-dose-only effect; inactive = no such curve, though single readings can be large or run the other way.

Assay: qHTS of pediatric cancer cell lines to identify multiple opportunities for drug repurposing: Primary screen for Rh30 cells (AID 1347107); note: nearly all actives have a fitted effect of over 75% in size
Conditions: Rh30 rhabdomyosarcoma viability, CellTiter-Glo luminescence, 48 h; series mostly up to 46 µM; activity change, negative = cytotoxic: at the top concentration
Procedure, shortened: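 Viability after 48 h compound treatment at 37C, 500-1,000 cells/well, read as ATP luminescence with CellTiter-Glo. Primary screens used 11-point (MIPE, 0.78 nM-46 µM) or 8-point (NPC, 0.59 nM-46 µM) final concentrations; follow-up screens used 11-point dilutions.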
% is set by controls: 0 for no effect and ±100 for the full control effect.

SMILES | activity change, negative = cytotoxic
CN1CCC(N(Cc2cccs2)c2ccccc2)CC1 | 3.02% (inactive)
Cc1cccc(N(C)C(=S)Oc2ccc3c(c2)C2CCC3C2)c1 (stereo not given) | -10.2% (inactive)
Nc1cc(C(F)(F)F)ccc1S | 9% (inactive)
Cc1ccc(C(=O)Oc2ccc(C(O)CNC(C)(C)C)cc2OC(=O)c2ccc(C)cc2)cc1 (stereo not given) | 13.2% (inactive)
C=CCNc1nc(NCC=C)nc(N2CCN(C(c3ccc(F)cc3)c3ccc(F)cc3)CC2)n1 | -0.631% (inactive)
CO[C@@H]1[C@@H](OC)[C@H](C)[C@@](O)(CC(=O)O)O[C@H]1[C@H](C)[C@H]1O[C@@]2(CC[C@@](C)([C@H]3CC[C@@](C)([C@@H]4O[C@@H]([C@H]5O[C@](C)(O)[C@H](C)C[C@@H]5C)C[C@@H]4OC4C[C@H](OC)[C@@H](OC)[C@H](C)O4)O3)O2)C[C@H](O)[C@H]1C (stereo not given in full) | -25.1% (inactive)
Cc1cccc(OCC(O)CNC(C)(C)C)c1C (stereo not given) | 1.9% (inactive)
CCCCN(CCCC)C(C(N)=O)c1ccc(OC)cc1 (stereo not given) | 21.1% (inactive)
COc1c(C)c2c(c(O)c1C/C=C(\C)CCC(=O)OCCN1CCOCC1)C(=O)OC2 | -8.82% (inactive)
CCCCCC(=O)O[C@]1(C(C)=O)CC[C@H]2[C@@H]3CCC4=CC(=O)CC[C@]4(C)[C@H]3CC[C@@]21C | -7.89% (inactive)
CC(CC1c2ccccc2CCc2ccccc21)CN(C)C (stereo not given) | 22.2% (inactive)
N#C/C(=C1/SC[C@@H](c2ccc(Cl)cc2Cl)S1)n1ccnc1 | -2.92% (inactive)
COc1ccc([C@@H]2Sc3ccccc3NC(=O)[C@@H]2O)cc1 | 19.7% (inactive)
CC(C)C[C@@H]1[C@H](c2ccccc2)OC(=O)N1CCCN1CCCCCC1 | 6.02% (inactive)
CC(C)OC(=O)c1cc2c(OCC(O)CNC(C)(C)C)cccc2[nH]1 (stereo not given) | 5.23% (inactive)
CC1CC(=O)NN=C1c1ccc(NCC(C)(C)NCC(O)COc2cc(Cl)ccc2C#N)cc1 (stereo not given) | 5.99% (inactive)
CCCCC/C=C\C/C=C\CCCCCCCC(=O)NC(C)c1ccccc1 (stereo not given) | 18% (inactive)
O=C(NO)c1ccccc1 | 16% [at 92.7 µM] (inactive)
Cc1ccc(Cl)c(OCC(O)CNC(C)(C)C)c1 (stereo not given) | 17.7% (inactive)
CCC(C(=O)NC(=O)NC(C)=O)c1ccccc1 (stereo not given) | 9.91% (inactive)
Cc1ccc(CCn2c3c(c4cc(Cl)ccc42)CN(C)CC3)cn1 | 10.1% (inactive)
CC(=O)O[C@@H]1C(=O)O[C@@H]2[C@H]1OC(=O)[C@@H]2OC(C)=O | 17.2% (inactive)
CC(C)C(=O)OCc1cccc(OC(=O)[C@@H]2N3C(=O)[C@@H](NC(=O)Cc4ccccc4)[C@H]3SC2(C)C)c1 | 27.4% (inactive)
CCCN(CCC)C(=O)C(CCC(=O)OCCCN1CCN(CCOC(=O)Cc2c(C)n(C(=O)c3ccc(Cl)cc3)c3ccc(OC)cc23)CC1)NC(=O)c1ccccc1 (stereo not given) | 7.06% (inactive)
CN1CC[C@H](c2c(O)cc(O)c3c(=O)cc(-c4ccccc4Cl)oc23)[C@H](O)C1 | 11% (inactive)
Oc1ccc(CCNCCCCCCNCCc2ccccc2)cc1O | 15% (inactive)
CCCCCOc1ccccc1/C(=C\SC)n1ccnc1 | -5.68% (inactive)
O=C(CCC1CCN(Cc2ccccc2)CC1)c1ccc2c(c1)NCCCC2 | 19.5% (inactive)
CCOC(=O)Cn1cccc1-c1nc(-c2ccc(OC)cc2)c(-c2ccc(OC)cc2)s1 | 13.6% (inactive)
CN1CCC(Nc2ncc3ncnc(Nc4ccc(F)c(Cl)c4)c3n2)CC1 | 9.8% (inactive)
